According to PubChem BioAssay (NCI):
This is part of a sample that, as a whole, favours compounds with a hit. Of some 83,000 tested, about 20% had one in any assay.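 Negative percent growth values reflect cell death: -40 means 40% of the cells present at the start died, and -100 means all died.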 Calls of active or inactive are those of the source. The calls were made as follows: active = growth percent below 10; inactive = the rest.

Legend:
Test in all cases: NCI-60 one-dose screen, 48 h (100 = growth as untreated, 0 = no growth, -100 = all killed)
Conditions in all cases: 10 µM unless noted
NCI-H23 lung = test system: NCI-H23 lung
NCI-H226 lung = test system: NCI-H226 lung
NCI-H322M lung = test system: NCI-H322M lung
HOP-62 NSCLC = test system: HOP-62 NSCLC
NCI-H460 lung = test system: NCI-H460 lung
HOP-92 NSCLC = test system: HOP-92 NSCLC
NCI-H522 lung = test system: NCI-H522 lung
A549/ATCC NSCLC = test system: A549/ATCC NSCLC
786-0 renal = test system: 786-0 renal
COLO 205 colon = test system: COLO 205 colon

Measured: growth

O=C1c2ccccc2-c2nccc3cc(Cl)nc1c23
active: NCI-H23 lung -62.3% | NCI-H522 lung -75.9%
inactive: NCI-H226 lung 48.2% | NCI-H322M lung 95.7% | HOP-62 NSCLC 47.6% | NCI-H460 lung 40.2% | HOP-92 NSCLC 21.2% | A549/ATCC NSCLC 73% | 786-0 renal 71.1% | COLO 205 colon 54.7%

COc1cc(/C=C2\CN(C(=O)CCN3CCC(=NO)CC3)C/C(=C\c3cc(OC)c(OC)c(OC)c3)C2=O)cc(OC)c1OC
active: NCI-H23 lung -21.9% | NCI-H226 lung -6.36% | NCI-H322M lung -89.2% | HOP-62 NSCLC -47.2% | NCI-H460 lung -64% | HOP-92 NSCLC -49.2% | NCI-H522 lung -74.7% | A549/ATCC NSCLC 2.51% | 786-0 renal -38.6% | COLO 205 colon -85.8%

CC(=O)C1=C(O)C=C2Oc3c(C(=O)/C=C/c4cc(C(F)(F)F)cc(C(F)(F)F)c4)c(O)c(C)c(O)c3[C@]2(C)C1=O
active: NCI-H23 lung -55.8% | NCI-H226 lung -56.5% | NCI-H322M lung -44.8% | HOP-62 NSCLC -52.6% | NCI-H460 lung -32.6% | HOP-92 NSCLC -41.2% | NCI-H522 lung -36% | A549/ATCC NSCLC -46.7% | 786-0 renal -46.3% | COLO 205 colon -66.6%

O=C(O)c1cn(C2CC2)c2cc(N3CCN(Cc4nc5c(cnn5-c5ccc([N+](=O)[O-])cc5)c(=O)[nH]4)CC3)c(F)cc2c1=O
inactive: NCI-H23 lung 101% | NCI-H226 lung 94.8% | NCI-H322M lung 99.1% | HOP-62 NSCLC 103% | NCI-H460 lung 105% | HOP-92 NSCLC 112% | NCI-H522 lung 95% | A549/ATCC NSCLC 102% | 786-0 renal 98.9% | COLO 205 colon 112%

COc1ccc(C(=O)/C=C/c2c(Cl)c3c(c(OC)c2Cl)OCC(=O)N3)cc1
inactive: NCI-H23 lung 43.1% | NCI-H226 lung 62.9% | NCI-H322M lung 79.8% | HOP-62 NSCLC 21% | NCI-H460 lung 12% | HOP-92 NSCLC 74.5% | NCI-H522 lung 12.7% | A549/ATCC NSCLC 61.1% | 786-0 renal 58.2% | COLO 205 colon 62.1%

CC(C)[C@H]1COC(=O)N1[C@@H]1C(=O)N([C@@H](CCC(=O)N2CCN(C3CCCC3)CC2)C(=O)N[C@@H]2CCCc3ccccc32)[C@@H]1/C=C/c1cccc(Br)c1
inactive: NCI-H23 lung 64.7% | NCI-H226 lung 74% | NCI-H322M lung 39.3% | HOP-62 NSCLC 59.5% | NCI-H460 lung 31.6% | HOP-92 NSCLC 44.7% | NCI-H522 lung 27.4% | A549/ATCC NSCLC 25.7% | 786-0 renal 44.3% | COLO 205 colon 24%

O=C(O)c1cccc2c1-c1ccccc1C2=O
inactive: NCI-H23 lung 98.4% | NCI-H226 lung 91.6% | NCI-H322M lung 83.9% | HOP-62 NSCLC 95.3% | NCI-H460 lung 105% | HOP-92 NSCLC 80.8% | NCI-H522 lung 88.2% | A549/ATCC NSCLC 101% | 786-0 renal 102% | COLO 205 colon 99.8%

C/C(=C(/c1ccc(O)cc1)c1ccc(OCCN2CCCC2)cc1)c1ccccc1
active: COLO 205 colon -56.4%
inactive: NCI-H23 lung 68.1% | NCI-H226 lung 82.9% | NCI-H322M lung 75.8% | HOP-62 NSCLC 70.3% | NCI-H460 lung 24.7% | HOP-92 NSCLC 30% | NCI-H522 lung 49.8% | A549/ATCC NSCLC 48.7% | 786-0 renal 57.1%

Cc1ccc(S(=O)(=O)n2cc(-c3csc(-c4cn(C)c5ncccc45)n3)c3ccccc32)cc1
inactive: NCI-H23 lung 68.1% | NCI-H226 lung 77.6% | NCI-H322M lung 79.5% | HOP-62 NSCLC 51.8% | NCI-H460 lung 30.3% | HOP-92 NSCLC 35.8% | NCI-H522 lung 45.6% | A549/ATCC NSCLC 41.5% | 786-0 renal 77.9% | COLO 205 colon 43.6%

O=[N+]([O-])c1c(F)cccc1Nc1cccc(F)c1
inactive: NCI-H23 lung 104% | NCI-H226 lung 94.7% | NCI-H322M lung 108% | HOP-62 NSCLC 102% | NCI-H460 lung 107% | HOP-92 NSCLC 94.6% | NCI-H522 lung 92% | A549/ATCC NSCLC 106% | 786-0 renal 93.9% | COLO 205 colon 121%

O=C1C[C@H](N2C(=O)c3ccccc3S2(=O)=O)C2CO[C@@H]1O2
active: NCI-H522 lung -45.6%
inactive: NCI-H23 lung 89.3% | NCI-H226 lung 96.1% | NCI-H322M lung 103% | HOP-62 NSCLC 92.6% | NCI-H460 lung 103% | HOP-92 NSCLC 98.4% | A549/ATCC NSCLC 89.1% | 786-0 renal 96.9% | COLO 205 colon 64.1%

COc1cccc(/C=C2/C(=O)N(Cc3ccco3)SC2=S)c1OC
inactive: NCI-H23 lung 108% | NCI-H226 lung 101% | NCI-H322M lung 98.7% | HOP-62 NSCLC 105% | NCI-H460 lung 102% | HOP-92 NSCLC 93% | NCI-H522 lung 83.7% | A549/ATCC NSCLC 100% | 786-0 renal 101% | COLO 205 colon 111%

CCOC(=O)/C=C/C(=O)[C@H](CC(C)C)NC(=O)[C@H](Cc1ccccc1)NC(=O)OCc1ccccc1
inactive: NCI-H23 lung 91% | NCI-H226 lung 102% | NCI-H322M lung 103% | HOP-62 NSCLC 108% | NCI-H460 lung 84.9% | HOP-92 NSCLC 79.7% | NCI-H522 lung 18% | A549/ATCC NSCLC 73.3% | 786-0 renal 30% | COLO 205 colon 67.5%
